Source: ChEMBL document CHEMBL3988442, “University of Dundee, Small-Polar-MMV Screening Library” (2021)
For some assays here: Entries with a potency or affinity are not part of this list.

Key:
Parameters in all cases: scale not given: direction of the effect not stated beside the values
[1] = target: Protein translocase subunit SecA (Escherichia coli (strain K12)) (UniProt P10408); experiment: Assay to Identify E. coli SecA ATPase Inhibitors; format: functional; conditions: 30 µM
[2] = target: T1, Ubiquitin-activating enzyme e1, putative (Leishmania donovani (strain BPK282A1)) (UniProt E9BSI1); experiment: Leishmania donovani Ubiquitin Activating Enzyme (LdE1); format: functional; conditions: 30 µM
T1 sequence (whole entry): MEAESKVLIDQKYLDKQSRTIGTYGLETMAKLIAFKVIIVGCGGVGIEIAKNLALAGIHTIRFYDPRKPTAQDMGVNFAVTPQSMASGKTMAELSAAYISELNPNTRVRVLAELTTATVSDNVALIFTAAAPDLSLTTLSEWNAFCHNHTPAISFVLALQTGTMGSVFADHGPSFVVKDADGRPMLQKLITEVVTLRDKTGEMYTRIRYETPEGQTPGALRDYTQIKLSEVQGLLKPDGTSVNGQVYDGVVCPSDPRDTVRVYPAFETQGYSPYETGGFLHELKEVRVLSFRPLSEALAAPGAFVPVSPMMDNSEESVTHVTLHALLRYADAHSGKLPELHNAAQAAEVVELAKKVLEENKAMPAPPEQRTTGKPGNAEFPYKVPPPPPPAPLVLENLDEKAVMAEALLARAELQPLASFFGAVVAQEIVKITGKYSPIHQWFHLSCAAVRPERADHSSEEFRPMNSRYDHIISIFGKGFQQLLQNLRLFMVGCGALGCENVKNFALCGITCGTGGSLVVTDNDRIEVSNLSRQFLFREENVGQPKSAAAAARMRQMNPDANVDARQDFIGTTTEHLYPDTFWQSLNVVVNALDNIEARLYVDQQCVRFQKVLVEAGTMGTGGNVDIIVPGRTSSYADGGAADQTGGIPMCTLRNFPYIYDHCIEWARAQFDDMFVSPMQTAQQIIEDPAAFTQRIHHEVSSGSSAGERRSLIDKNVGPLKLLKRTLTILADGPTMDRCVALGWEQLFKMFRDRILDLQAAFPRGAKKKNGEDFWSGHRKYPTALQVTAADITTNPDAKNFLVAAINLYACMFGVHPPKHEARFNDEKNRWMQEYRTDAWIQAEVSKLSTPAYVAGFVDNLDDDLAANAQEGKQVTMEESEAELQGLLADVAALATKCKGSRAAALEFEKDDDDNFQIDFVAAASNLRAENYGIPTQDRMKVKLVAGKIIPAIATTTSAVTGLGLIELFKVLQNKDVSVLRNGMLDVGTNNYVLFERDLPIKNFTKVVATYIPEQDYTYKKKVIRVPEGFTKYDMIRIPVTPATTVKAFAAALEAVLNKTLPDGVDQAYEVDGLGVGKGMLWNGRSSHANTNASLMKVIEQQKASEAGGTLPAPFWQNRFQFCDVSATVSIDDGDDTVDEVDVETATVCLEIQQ

[3] = target: T2, Aspartate--tRNA(Asp/Asn) ligase (Mycobacterium tuberculosis (strain ATCC 25618 / H37Rv)) (UniProt P9WFW3); experiment: Assay for Asp RNA synthetase-1 from Mycobacterium tuberculosis; format: functional; conditions: 30 µM; also: in the data most compounds retested in dose-response had high values
T2 sequence (whole entry): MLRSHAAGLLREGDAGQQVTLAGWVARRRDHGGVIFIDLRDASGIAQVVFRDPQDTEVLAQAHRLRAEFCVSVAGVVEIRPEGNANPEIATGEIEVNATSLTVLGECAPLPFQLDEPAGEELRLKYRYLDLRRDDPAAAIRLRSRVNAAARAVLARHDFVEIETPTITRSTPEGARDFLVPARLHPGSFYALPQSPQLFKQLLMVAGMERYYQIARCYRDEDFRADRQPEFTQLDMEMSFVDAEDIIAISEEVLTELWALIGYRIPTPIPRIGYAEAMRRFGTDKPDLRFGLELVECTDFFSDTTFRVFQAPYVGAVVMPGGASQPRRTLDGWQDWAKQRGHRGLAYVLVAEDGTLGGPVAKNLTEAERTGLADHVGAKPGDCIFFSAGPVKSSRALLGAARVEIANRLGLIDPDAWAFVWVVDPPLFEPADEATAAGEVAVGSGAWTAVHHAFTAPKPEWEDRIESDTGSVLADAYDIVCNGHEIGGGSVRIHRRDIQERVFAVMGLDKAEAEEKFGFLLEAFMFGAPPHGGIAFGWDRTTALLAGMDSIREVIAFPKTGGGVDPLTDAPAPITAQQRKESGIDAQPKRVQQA

[4] = target: AMP-activated protein kinase, AMPK (Homo sapiens) (UniProt P54646+O43741+P54619+Q9UGJ0+Q9Y478+Q13131+Q9UGI9); experiment: AMP-dependent Kinase enzyme assay. An in vitro enzyme assay that detects ADP turnover that is directly proportional to AMPK activity. This uses naive AMPK that is activated during the assay with MK-8722; format: functional; conditions: 30 µM
[5] = target: Sialic acid-binding Ig-like lectin 9 (Homo sapiens) (UniProt Q9Y336); experiment: Hs-Siglec9 ALPHAscreen SOP 20170721; conditions: 10 µM
Sequence of Sialic acid-binding Ig-like lectin 9 (Homo sapiens) (Q9Y336 whole entry): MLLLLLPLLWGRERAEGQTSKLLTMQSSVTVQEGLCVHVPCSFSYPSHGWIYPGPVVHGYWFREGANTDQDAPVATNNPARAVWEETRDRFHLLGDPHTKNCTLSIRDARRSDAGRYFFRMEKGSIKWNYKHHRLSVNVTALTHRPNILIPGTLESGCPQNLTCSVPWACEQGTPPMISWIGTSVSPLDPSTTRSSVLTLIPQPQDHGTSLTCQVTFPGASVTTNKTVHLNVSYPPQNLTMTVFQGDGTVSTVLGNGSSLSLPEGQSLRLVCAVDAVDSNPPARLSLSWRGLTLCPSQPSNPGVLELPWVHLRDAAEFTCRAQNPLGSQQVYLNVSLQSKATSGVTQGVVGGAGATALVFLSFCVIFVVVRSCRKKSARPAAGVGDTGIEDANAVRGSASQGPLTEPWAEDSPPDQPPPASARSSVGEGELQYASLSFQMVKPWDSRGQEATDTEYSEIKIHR

Trypanosoma cruzi = experiment: Trypanosoma cruzi phosphomannomutase and mannose-1-phosphate guanylyltransferase assay; format: functional; conditions: 10 µM
[6] = target: T3, Arginase-2, mitochondrial (Homo sapiens) (UniProt P78540); experiment: in vitro enzyme assay to detect the production of urea directly proportional to the activity of Arginase II; format: functional; conditions: 33.3 µM; also: in the data most compounds retested in dose-response had high values
T3 sequence (whole entry): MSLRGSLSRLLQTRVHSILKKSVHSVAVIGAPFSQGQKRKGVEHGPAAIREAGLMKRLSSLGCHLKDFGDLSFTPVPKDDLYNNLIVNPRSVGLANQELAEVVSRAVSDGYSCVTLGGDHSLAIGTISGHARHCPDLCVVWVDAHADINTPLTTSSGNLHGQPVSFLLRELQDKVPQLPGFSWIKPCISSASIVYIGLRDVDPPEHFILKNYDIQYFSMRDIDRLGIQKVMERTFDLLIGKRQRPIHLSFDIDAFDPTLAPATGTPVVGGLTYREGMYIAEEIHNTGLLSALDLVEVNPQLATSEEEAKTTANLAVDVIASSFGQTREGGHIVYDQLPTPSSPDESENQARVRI

[7] = target: T4, Proteasome subunit beta (Trypanosoma cruzi) (UniProt O96673); experiment: Trypanosoma cruzi proteasome chymotrypsin-like activity (TcProtChymo) assay.; also: in the data most compounds retested in dose-response had high values; format: functional; conditions: 9.37 µM
T4 sequence (whole entry): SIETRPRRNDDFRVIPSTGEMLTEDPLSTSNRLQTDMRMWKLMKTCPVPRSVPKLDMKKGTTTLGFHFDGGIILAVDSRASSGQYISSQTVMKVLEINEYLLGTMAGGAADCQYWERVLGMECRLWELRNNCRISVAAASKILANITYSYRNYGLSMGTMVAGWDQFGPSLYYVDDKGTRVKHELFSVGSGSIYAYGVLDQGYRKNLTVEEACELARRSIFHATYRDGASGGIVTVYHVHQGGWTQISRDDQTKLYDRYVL

Homo sapiens = species on record: Homo sapiens; experiment: To identify inhibition of the IFN signalling (Jak-Stat) pathway via expression of an eGFP reporter gene under the control of an IFN-stimulated response element (ISRE) containing MxA promoter.; format: functional; conditions: 30 µM
[8] = target: Shiga toxin 2 (Escherichia coli O157:H7) (UniProt P09385+P09386); experiment: E. coli 0.157:H7 Shiga Toxin SOP - stx2 screening assay; format: functional; conditions: 30 µM
[9] = target: T5, Tyrosyl-tRNA synthetase, putative (Trypanosoma cruzi (strain CL Brener)) (UniProt Q4DSP6); experiment: Trypanosoma cruzi tyrosyl tRNA synthetase (TcYRS) _High Tyrosine SOP; format: functional; conditions: 30 µM; also: in the data most compounds retested in dose-response had high values
T5 sequence (whole entry): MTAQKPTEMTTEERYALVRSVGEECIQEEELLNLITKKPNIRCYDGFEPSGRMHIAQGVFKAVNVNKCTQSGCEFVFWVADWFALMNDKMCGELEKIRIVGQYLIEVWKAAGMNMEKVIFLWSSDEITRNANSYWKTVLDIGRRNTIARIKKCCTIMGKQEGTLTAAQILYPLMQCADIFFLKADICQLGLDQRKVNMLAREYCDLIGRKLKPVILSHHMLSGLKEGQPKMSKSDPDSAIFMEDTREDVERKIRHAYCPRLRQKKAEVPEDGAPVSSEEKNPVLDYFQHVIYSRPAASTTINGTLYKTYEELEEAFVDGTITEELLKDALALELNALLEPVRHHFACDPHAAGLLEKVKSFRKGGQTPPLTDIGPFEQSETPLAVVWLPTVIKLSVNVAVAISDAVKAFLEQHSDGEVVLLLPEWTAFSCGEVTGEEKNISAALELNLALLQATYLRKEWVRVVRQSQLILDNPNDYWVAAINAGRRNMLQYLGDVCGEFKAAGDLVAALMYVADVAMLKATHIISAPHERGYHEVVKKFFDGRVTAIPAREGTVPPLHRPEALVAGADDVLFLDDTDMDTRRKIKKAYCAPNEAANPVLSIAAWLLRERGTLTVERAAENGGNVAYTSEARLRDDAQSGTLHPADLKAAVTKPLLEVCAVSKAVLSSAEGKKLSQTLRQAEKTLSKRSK

[10] = target: T5, Tyrosyl-tRNA synthetase, putative (Trypanosoma cruzi (strain CL Brener)); experiment: Trypanosoma cruzi tyrosyl tRNA synthetase (TcYRS) SOP; format: functional; conditions: 30 µM
[11] = target: Chromo domain-containing protein 1 (Saccharomyces cerevisiae (strain ATCC 204508 / S288c) (Baker's yeast)) (UniProt P32657); experiment: ScCHD-1 Enzyme Inhibition Assay; format: functional; conditions: 30 µM; also: in the data most compounds retested in dose-response had high values
Sequence of Chromo domain-containing protein 1 (Saccharomyces cerevisiae (strain ATCC 204508 / S288c) (Baker's yeast)) (P32657 whole entry, the tested form may be a part): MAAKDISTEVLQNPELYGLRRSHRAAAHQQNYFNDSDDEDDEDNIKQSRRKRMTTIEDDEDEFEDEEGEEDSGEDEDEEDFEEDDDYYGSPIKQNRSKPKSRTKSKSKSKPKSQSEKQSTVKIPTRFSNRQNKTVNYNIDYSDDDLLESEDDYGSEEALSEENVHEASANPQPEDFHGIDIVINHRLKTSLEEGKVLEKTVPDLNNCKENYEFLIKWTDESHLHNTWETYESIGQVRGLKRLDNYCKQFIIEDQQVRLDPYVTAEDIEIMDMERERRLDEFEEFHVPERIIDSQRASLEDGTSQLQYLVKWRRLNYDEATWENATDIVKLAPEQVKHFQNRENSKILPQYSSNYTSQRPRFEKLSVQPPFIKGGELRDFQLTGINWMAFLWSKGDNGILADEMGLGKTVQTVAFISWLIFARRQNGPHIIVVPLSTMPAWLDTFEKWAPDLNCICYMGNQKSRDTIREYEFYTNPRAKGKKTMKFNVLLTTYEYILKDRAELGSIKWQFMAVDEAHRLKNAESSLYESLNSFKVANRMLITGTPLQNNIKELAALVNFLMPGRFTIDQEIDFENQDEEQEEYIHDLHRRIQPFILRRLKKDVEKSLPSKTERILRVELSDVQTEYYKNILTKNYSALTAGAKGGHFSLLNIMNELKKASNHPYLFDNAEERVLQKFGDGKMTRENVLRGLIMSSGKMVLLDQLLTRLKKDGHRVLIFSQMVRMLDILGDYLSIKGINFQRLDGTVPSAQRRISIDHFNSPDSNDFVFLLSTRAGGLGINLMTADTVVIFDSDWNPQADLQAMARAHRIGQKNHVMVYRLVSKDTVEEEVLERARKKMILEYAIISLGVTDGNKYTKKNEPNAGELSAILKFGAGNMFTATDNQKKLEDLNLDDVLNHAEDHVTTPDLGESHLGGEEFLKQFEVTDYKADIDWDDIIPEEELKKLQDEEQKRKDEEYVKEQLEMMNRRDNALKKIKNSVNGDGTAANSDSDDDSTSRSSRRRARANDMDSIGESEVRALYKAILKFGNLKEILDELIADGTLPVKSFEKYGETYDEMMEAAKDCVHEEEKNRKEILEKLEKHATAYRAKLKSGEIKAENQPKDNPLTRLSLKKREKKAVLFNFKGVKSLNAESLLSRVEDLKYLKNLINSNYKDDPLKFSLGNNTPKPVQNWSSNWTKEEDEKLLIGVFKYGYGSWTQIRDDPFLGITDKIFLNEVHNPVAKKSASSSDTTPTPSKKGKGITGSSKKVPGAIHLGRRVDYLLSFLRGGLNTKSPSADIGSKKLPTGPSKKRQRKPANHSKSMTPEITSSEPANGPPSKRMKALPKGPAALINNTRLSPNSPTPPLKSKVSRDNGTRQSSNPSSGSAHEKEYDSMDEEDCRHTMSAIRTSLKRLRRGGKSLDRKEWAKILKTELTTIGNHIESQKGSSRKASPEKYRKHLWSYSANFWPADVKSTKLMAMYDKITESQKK

Sequence of Protein translocase subunit SecA (Escherichia coli (strain K12)) (P10408 whole entry): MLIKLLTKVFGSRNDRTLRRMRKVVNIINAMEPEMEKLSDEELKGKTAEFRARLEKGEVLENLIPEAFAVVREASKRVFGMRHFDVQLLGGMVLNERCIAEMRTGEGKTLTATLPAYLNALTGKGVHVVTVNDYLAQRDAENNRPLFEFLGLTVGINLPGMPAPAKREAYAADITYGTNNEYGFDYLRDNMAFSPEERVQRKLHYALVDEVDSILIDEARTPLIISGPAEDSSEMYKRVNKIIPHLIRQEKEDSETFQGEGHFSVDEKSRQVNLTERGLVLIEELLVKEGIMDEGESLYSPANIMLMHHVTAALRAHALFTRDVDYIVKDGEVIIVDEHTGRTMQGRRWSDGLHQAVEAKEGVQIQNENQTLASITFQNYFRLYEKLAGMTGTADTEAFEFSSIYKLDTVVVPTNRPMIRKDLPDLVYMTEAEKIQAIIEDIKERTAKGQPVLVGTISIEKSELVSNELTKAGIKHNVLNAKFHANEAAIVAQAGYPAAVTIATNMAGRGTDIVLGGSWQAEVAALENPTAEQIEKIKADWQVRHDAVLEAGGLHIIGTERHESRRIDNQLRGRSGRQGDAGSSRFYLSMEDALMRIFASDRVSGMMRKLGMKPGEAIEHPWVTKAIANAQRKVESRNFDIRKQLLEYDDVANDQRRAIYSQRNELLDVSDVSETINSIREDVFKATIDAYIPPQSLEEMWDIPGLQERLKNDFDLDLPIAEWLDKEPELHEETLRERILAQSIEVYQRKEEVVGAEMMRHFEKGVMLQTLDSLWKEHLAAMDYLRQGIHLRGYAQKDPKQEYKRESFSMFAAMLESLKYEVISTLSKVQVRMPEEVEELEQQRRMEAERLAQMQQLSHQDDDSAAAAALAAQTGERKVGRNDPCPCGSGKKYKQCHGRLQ

Row | Compound | Percent Effect [1] | Percent Effect [2] | Percent Effect [3] | Percent Effect [4] | Percent Effect [5] | Percent Effect (Trypanosoma cruzi) | Percent Effect [6] | Percent Effect [7] | Percent Effect (Homo sapiens) | Percent Effect [8] | Percent Effect [9] | Percent Effect [10] | Percent Effect [11]
1 | Cc1nnc(N2CCCC3(CN(Cc4ccncc4)CCO3)C2)o1 (centres undefined) | 3.96% | 5.48% | -2.96% | 0.217% | 8.21% | -4.76% | -2% | 20.3% | 6.92% | -16.9% | 4.17% | 16.1% | 0.771%
2 | O=C(NCC1CC1)[C@H]1C[C@@H]2[C@@H](C1)OCCN2Cc1cccnc1 | -2.08% | -5.33% | -0.291% | 6.97% | 0.812% | -1.93% | -52.5% | -2.73% | 9.72% | -7.08% | -1.04% | -5% | 4.12%
3 | c1cncc(OC[C@@H]2CC[C@H]3[C@H](CCN3Cc3cccs3)O2)c1 | -2.2% | 5.33% | -2.1% | 4.9% | -3.46% | -2.56% | 2.1% | -0.969% | -0.872% | -5.68% | 2.13% | 8.97% | 2.16%
4 | Cc1cnc(N2CCCC3(CCCN(C)C3)C2)nc1 (centres undefined) | -4.89% | 0% | -0.912% | 0.0306% | 4.33% | 3.37% | -6.79% | 8.82% | -22.4% | 7.25% | -2.08% | 8.64% | -5.6%
5 | Cc1ccc(N2CCO[C@H]3CN(Cc4ccncc4)C[C@H]32)nn1 | -2.06% | 2.7% | 2.28% | 3.63% | -2.84% | -2.83% | 1.59% | 19.6% | 4.04% | -5.64% | 8.65% | 10.3% | -5.13%
6 | CCS(=O)(=O)N[C@@H]1CN(Cc2cc(C)on2)C[C@@H]2CCCO[C@@H]21 | -5.04% | 8.11% | 4.25% | 0.656% | 19% | 1.66% | 4.71% | 6.27% | -3.3% | 1.95% | 6.45% | 18.5% | -4.16%
7 | CCN(CC)C(=O)c1ccc(NC(=O)CNc2ccc(Br)cc2F)cc1 | -3.06% | 10.5% | 0.958% | 1.85% | -6.58% | 1.85% | -17.8% | 12% | 2.22% | -41.8% | 5.32% | 20.8% | -13%
8 | Cc1cccc(CN2CC[C@@H]3[C@@H]2CCN3C(=O)c2ccno2)n1 | -0.832% | -2.7% | 3.7% | -8.15% | -3.73% | 6.84% | -1.67% | 12.1% | -11.7% | -15.7% | -13.9% | 1.22% | 94%
